Assay outcomes from PubChem BioAssay.
S-ASM inh: inhibitors of human secretory acid sphingomyelinase | placental ASM, HMU-PC fluorogenic substrate, 60 min | Potency, µM (highest dose often 57.5 µM), inactives show top-dose activity change, negative = inhibition, most hits filed as inhibitors | AID 504937 | P17405 | 0.006% of 340,000 active; also: potency is read from the fitted curve at half-maximal effect
Target sequence (P17405 47-631 limits assumed): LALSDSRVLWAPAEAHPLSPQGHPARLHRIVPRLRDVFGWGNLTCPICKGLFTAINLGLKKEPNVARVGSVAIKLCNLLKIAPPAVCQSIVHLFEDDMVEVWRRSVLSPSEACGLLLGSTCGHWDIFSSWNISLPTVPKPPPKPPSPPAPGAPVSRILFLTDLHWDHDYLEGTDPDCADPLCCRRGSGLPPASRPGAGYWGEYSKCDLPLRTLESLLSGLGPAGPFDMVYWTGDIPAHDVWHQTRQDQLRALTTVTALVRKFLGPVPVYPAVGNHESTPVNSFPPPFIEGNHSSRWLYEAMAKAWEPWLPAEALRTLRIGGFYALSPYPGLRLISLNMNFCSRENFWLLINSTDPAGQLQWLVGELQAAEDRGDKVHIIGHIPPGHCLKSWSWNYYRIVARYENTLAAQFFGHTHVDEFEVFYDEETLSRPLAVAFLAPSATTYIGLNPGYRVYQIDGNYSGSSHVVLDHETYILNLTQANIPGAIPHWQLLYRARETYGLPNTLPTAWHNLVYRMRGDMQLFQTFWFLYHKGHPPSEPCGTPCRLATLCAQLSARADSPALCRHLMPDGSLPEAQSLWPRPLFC
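Human placenta-derived ASM enzyme was preincubated with compound for 10 minutes at room temperature, then given fluorogenic substrate HMU-PC0 (9 uM final) for 60 minutes at 37 °C; a pH 10 stop preceded fluorescence reading at Ex 386/Em 447 nm.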
HepG2 tox: HepG2 cytotoxicity, counter-screen for TGF-b inhibitors | 0.76% of 410,000 active | Potency, µM (series often up to 46.1 µM), inactives show at the top dose activity change, negative = cytotoxicity, most hits filed as cytotoxic | HepG2 CAGA-GFP viability, ATP luminescence, 18 h; also: potency is read from the fitted curve at half-maximal effect
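HepG2 CAGA-GFP cells (1000/well, DMEM with 1% FBS) received compound, then TGF-beta at 500 pg/mL final, and were incubated 18 hours at 37 degrees C. Viability was read by CellTiter-Glo luminescence. Media-only wells were set as complete cell-killing and DMSO as no toxicity.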
TDP1 cell noCPT: qHTS for Inhibitors of human tyrosyl-DNA phosphodiesterase 1 (TDP1): qHTS in cells in absence of CPT; 15% of 420,000 active; Potency, µM (doses to about 46.2 µM), inactives show at the highest dose activity change, negative = growth inhibition, most hits filed as inhibitors; DT40 Tdp1-/- hTDP1 cells, no CPT, ATP luminescence, 48 h; also: potency is read from the fitted curve at half-maximal effect; % is scaled to controls: 0 for no effect and ±100 for the full control effect; nearly all actives have a fitted effect of over 55% in size
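Stably hTDP1-transfected Tdp1-null chicken DT40 cells were treated with library compounds minus camptothecin and grown for at least 48 hr at 37 °C, after which cellular ATP was quantified by luminescence.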
TDP1 cell CPT: DT40-hTDP1 cell growth loss with CPT; chicken DT40 Tdp1-/-;hTDP1 cells + 20 nM CPT, ATP luminescence, 48 h; Potency, µM (doses to about 46.2 µM), for inactives: top-dose activity change, negative = growth inhibition, actives largely listed as inhibitors; 12% of 420,000 active; also: potency is read from the fitted curve at half-maximal effect; % is scaled to controls: 0 for no effect and ±100 for the full control effect; nearly all actives have a fitted effect of over 55% in size
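Chicken DT40 Tdp1-/- cells stably complemented with human TDP1 were seeded at 400 cells/well in medium containing 20 nM camptothecin, exposed to pin-transferred compounds, and grown at 37 °C for at least 48 hr. Viability was read as ATP luminescence.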
IL1B secr inh: inflammasome signaling inhibition, IL-1 beta readout; activity change, % at 57.5 µM; AID 743279; THP-1 LPS/ATP IL-1B secretion, AlphaLISA, 16 h; stronger effect = lower value; 4.7% of 360,000 active; in the data active = activity change below about -50%; inconclusive = mostly about -30% to -49%; also: % is scaled to controls: 0 for no effect and ±100 for the full control effect
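THP-1 cells pretreated 1 hr with compounds (up to 57.5 uM final), then stimulated with LPS (250 ng/mL final) plus ATP (1.25 mM final); secreted IL-1B measured by AlphaLISA after 16 hr, decreased signal indicating inhibition.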
TGFb SMAD3 inh: inhibitors of TGF-b signaling | HepG2 CAGA-GFP TGF-b/SMAD3 reporter, GFP fluorescence, 18 h; TGF-beta stimulated, 500 pg/mL final | AID 588855 | Potency, µM (series often up to 46.1 µM), inactives show top-dose activity, negative = inhibition, most hits filed as inhibitors | 1.2% of 410,000 active; also: potency is read from the fitted curve at half-maximal effect; % is scaled to controls: 0 for no effect and ±100 for the full control effect; nearly all actives have a fitted effect of over 65% in size
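TGF-beta reporter screen: HEPG2 CAGA-GFP, 1% FBS, 500 pg/mL TGF-beta final, 18 h; per-cell GFP summed per well; curves fitted and categorized by class.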
Numbers without * were called inactive; u = inconclusive; x = no result shown; ! = not active in a repeat. Shown are actives, neighbours in structure and some others; about 19% of the full set was active somewhere. Unless noted, calls follow the shape of the dose curve; as a rule, active = well fitted curve in the direction sought with a large enough effect; inconclusive = small, poorly fitted or top-dose-only effect, or another doubt; inactive = no such curve, though single readings can be large; an effect the other way counts as inactive or inconclusive.

SMILES | S-ASM inh | HepG2 tox | TDP1 cell noCPT | TDP1 cell CPT | IL1B secr inh | TGFb SMAD3 inh
COC(=O)C1=C(c2cccc(C#N)c2)C[C@@H]2CC[C@H]1N2C(=O)N1CCOCC1 | 5% | -2% | u | -19% | 18 | 1%
Cc1cc(C)c2c(c1)-c1cc(C)nn1C(c1cccnc1)N2 (stereo unspecified) | 4% | -4% | -1% | 1% | 16 | 0%
Cc1cc(OCC(=O)NCC(O)c2ccccc2)c2c3c(c(=O)oc2c1)CCCC3 (stereo unspecified) | -2% | 2% | 18µM* | u | -19 | 7%
O=C1NC2NC(=O)N([N+](=O)[O-])C2N1 (stereo unspecified) | -1% | 15% | 5% | 20% | -4 | 1%
COc1cc2c(cc1OC)[C@H]1C(=O)c3ccc4c(c3O[C@H]1CO2)C[C@@H](C(C)(C)O)O4 | 5% | -6% | 12µM* | 15µM* | 19 | u
CCc1ccc(NC(=S)NC2CC3CCC(C2)N3Cc2ccco2)cc1 (stereo unspecified) | 0% | -25% | 23µM* | 18µM* | -4 | -27%
CCOC(=O)[C@]12Cc3cc(C)ccc3[C@H]1N(Cc1ccccc1)C(=O)c1cc(F)c(F)cc12 | x | x | 15µM* | 21µM* | x | x
O=C(O)c1ccccc1-c1c2cc(Br)c(=O)cc-2oc2[c]([Hg])c(O)c(Br)cc12 | x | x | 0.58µM* | 1.5µM* | x | x
CN1C(=O)NC(=O)[C@]2(Cc3ccccc3N3CCN(c4ccccc4)CC32)C1=O (stereo partly specified) | 7% | -34% | u | u | 0 | -6%
Cc1cc(OC(C)C(=O)NCC(O)c2ccccc2)c2c3c(c(=O)oc2c1)CCCC3 (stereo unspecified) | -2% | -1% | u | u | -26 | -18%
CC(C)c1ccc(C(=O)N2CCCC(c3cc(C(=O)Nc4ccccc4Cl)no3)C2)cc1 (stereo unspecified) | x | -27% | 5.8µM* | 15µM* | 36 | u
CC(C)CCC(=O)O[C@H]1CC[C@H]2[C@@H]3CCC4=CC(=O)CC[C@]4(C)[C@H]3CC[C@]12C | x | x | 0% | -6% | x | x
CN1C(=O)C(=Cc2ccccc2OCCOc2ccc([N+](=O)[O-])cc2)C(=O)N(C)C1=O | -4% | -17% | 23µM* | u | 3 | -1%
COc1cccc(NP(=O)(Oc2ccc(Cl)cc2)Oc2ccc(Cl)cc2)c1 | -4% | -52% | 23µM* | u | u | u
CC[C@H]1CN(C)C[C@@]2(C(=O)OC)Cc3c([nH]c4ccccc34)C(=O)C[C@@H]12 | -3% | 7% | 13% | 13% | 5 | -1%
COc1cc2c(cc1OC)[C@@H]1C(=O)c3ccc4c(c3O[C@@H]1CO2)C[C@H](C(C)C)O4 | -10% | -32% | 0.16µM* | 0.26µM* | u | u
CCOC(=O)C(O)(c1ccc(NC(=S)NC(=O)c2ccc(Cl)cc2Cl)cc1)C(F)(F)F (stereo unspecified) | -10% | -36% | 26µM* | u | u | 0%
COC(=O)C1=C(c2cccc3c2S(=O)(=O)c2ccccc2-3)C[C@@H]2CC[C@H]1N2C(=O)N1CCOCC1 | -3% | -11% | u | 23µM* | -8 | -1%
O=C(Oc1ccc(Cl)c2cccnc12)N1CCCCCC1 | 0% | -28% | -17% | -13% | 1 | u
Cc1nn(Cc2ccccc2)c(C)c1C(=O)NCc1ccccc1 | 1% | 1% | -8% | -3% | -10 | 35%
Cc1ccc(NC(=O)c2cn(CCC#N)nc2-c2ccc3c(c2)OCCO3)c([N+](=O)[O-])c1 | -9% | 0% | 6.5µM* | u | -12 | 5%
O=C(Nc1ccccc1)N1CC[C@@]2(CCCNC2)C1 | x | x | 4% | -14% | x | x
Cn1c(CN2CCN(C(=O)COc3ccccc3)CC2)nc2cc([N+](=O)[O-])ccc21 | -1% | -25% | u | u | 22 | u
C[C@]12CCC(=O)C=C1CC[C@@H]1[C@@H]2CC[C@]2(C)C(=O)CC[C@@H]12 | 0% | -20% | 18µM*! | u | 5 | 9%
N#CC(c1ccccc1)N1CCOCC1 (stereo unspecified) | 8% | 1% | 19% | -6% | -12 | -4%
SMILES | S-ASM inh | HepG2 tox | TDP1 cell noCPT | TDP1 cell CPT | IL1B secr inh | TGFb SMAD3 inh
O=[N+]([O-])c1cccc(NP(=O)(Oc2ccccc2)Oc2ccccc2)c1 | -8% | -39% | u | u | -27 | u
CC(=O)c1ccc(Oc2ccc(C(=O)c3ccc(C)c(C)c3)cc2[N+](=O)[O-])cc1 | 0% | 6% | 2.3µM* | 8.2µM* | -5 | 7%
CC(=O)C1C(N2CC2)CC2C3CC=C4CC(O)CCC4(C)C3CCC21C (stereo unspecified) | 7% | -3% | 5.8µM* | 1.8µM* | -51* | -8%
COC(=O)CC1(Cc2ccccc2)C(=O)NC(=O)NC1=O | 3% | -2% | -16% | -4% | 8 | 3%
C[CH2][Hg][S]c1ccccc1C(=O)O | -1% | 2.5µM* | 0.58µM* | 0.41µM* | -112* | 4.5µM*
Cn1ccc(NC(=O)CCl)n1 | 2% | -30% | u | u | -102* | -11%
CCOc1ccc(NC2=NCCCS2)cc1 | -10% | -10% | -17% | 11% | -15 | 0%
CCCCN1C(=O)NC(=O)C2(Cc3ccccc3N3CCOCC32)C1=O (stereo unspecified) | 7% | 2% | -29% | -7% | 8 | u
C[C@H]1CCCC(=O)CCC/C=C/c2cc(O)cc(O)c2C(=O)O1 | 7% | -5% | u | -4% | -13 | 18%
CCc1nc2ccc(Br)cc2c(=O)n1-c1ccccc1C(F)(F)F | -4% | -35% | -19% | -19% | 34 | -3%
Cc1ccc(-c2cc(-c3ccccc3)cc(-c3ccccc3)[n+]2-c2ccccc2C(=O)O)cc1 | 4% | -40% | 9.2µM* | 9.2µM* | -2 | u
